In PubChem BioAssay AID2781 (National Center for Advancing Translational Sciences (NCATS), 2010):
Active and inactive are the calls of the source.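 How the source made its calls: active means compound whose NMR saturation transfer difference test with menin is positive, showing direct binding to the protein; inactive means the rest.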

Biological target: Menin (Homo sapiens) (UniProt O00255)
Assay: Confirmation of Inhibitors Targeting the Menin-MLL Interaction in MLL Related Leukemias: NMR spectroscopy to verify direct binding of compounds to menin
Conditions: purified menin, NMR STD binding, 100 uM
Excerpt: qHTS Assay for Inhibitors Targeting the Menin-MLL Interaction in MLL Related Leukemias NIH Chemical Genomics Center [NCGC] NIH Molecular Libraries Probe Centers Network [MLPCN] MLPCN Grant: MH084875-01A1 Assay Submitter (PI): Jolanta Grembecka, Tomasz Cierpicki, University of Virginia Translocations of the MLL (Mixed Lineage Leukemia) gene are frequently found in human leukemias affecting both children and adults. Fusion of MLL to one of more than 60 genes results in generation of oncogenic proteins upregulating Hox genes, which are vital to blood cell development. Patients harboring fusion of the MLL gene suffer from aggressive leukemias and respond poorly to available therapies. All of the oncogenic fusion proteins have a preserved N-terminal fragment of MLL that has been identified to interact with menin. It has been recently discovered that association with menin is critical to the leukemogenic activity of the MLL fusion oncoproteins. Selective targeting of the menin-MLL interaction could provide an attractive therapeutic approach to develop novel drugs for MLL-related leukemias. Small molecules blocking the menin-MLL interaction should reverse the oncogenic potential of MLL fusion proteins. We have developed and optimized a fluorescence polarization-based assay for the identification of Menin-MLL inhibitors. The assay was run employing two different MLL-derived peptides. […]

Sequence of Menin (Homo sapiens) (O00255 whole entry, looked up): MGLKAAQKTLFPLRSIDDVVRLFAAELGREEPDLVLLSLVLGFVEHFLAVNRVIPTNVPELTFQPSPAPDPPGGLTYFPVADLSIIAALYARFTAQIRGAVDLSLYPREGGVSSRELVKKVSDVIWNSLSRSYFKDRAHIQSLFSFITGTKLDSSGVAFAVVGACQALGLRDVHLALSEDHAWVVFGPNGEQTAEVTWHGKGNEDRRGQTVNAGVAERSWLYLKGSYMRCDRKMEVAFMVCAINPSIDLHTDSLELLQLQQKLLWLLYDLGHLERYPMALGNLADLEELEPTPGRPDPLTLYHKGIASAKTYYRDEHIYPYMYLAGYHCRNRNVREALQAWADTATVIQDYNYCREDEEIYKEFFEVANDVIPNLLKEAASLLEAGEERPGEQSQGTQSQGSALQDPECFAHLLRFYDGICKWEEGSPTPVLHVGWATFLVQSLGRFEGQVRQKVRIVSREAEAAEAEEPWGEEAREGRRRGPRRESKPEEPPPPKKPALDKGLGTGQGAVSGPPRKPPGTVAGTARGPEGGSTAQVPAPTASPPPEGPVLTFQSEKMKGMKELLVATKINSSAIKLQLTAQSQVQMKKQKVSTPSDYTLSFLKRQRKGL

SMILES	outcome
c1cc2cc(c1)C[n+]1ccc(c3ccccc31)NCc1ccc(cc1)CNc1cc[n+](c3ccccc13)C2	inactive; negative
CCCCn1c(=O)c(C(=O)Nc2ccsc2C(=O)OC)c(O)c2ccccc21	inactive; negative
